PubChem BioAssay (NCI)
About 83,000 compounds went through this panel and 20% of them were active in at least one assay; those are over-represented in the sample as a whole.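 Compound tested at a single concentration for 48 hours in 96-well plates; a percent growth value below 10 was scored as active.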 The source made the active and inactive calls.

Each compound was assayed on NCI-H522 lung (assay: NCI-60 one-dose screen, 48 h (100 = growth as untreated, 0 = no growth, -100 = all killed)). Conditions: 10 µM unless noted.

SMILES	growth
C=CCC(=O)N[C@H](/C=C/C(=O)O)Cc1ccc(-c2cc(Cl)cc(Cl)c2)cc1	70.7% (inactive)
CCN1CCN(c2cc(C)nc(N(CCCNc3ccnc4cc(Cl)ccc34)Cc3cccs3)n2)CC1	8.27% (active)
COC(=O)CCCNc1c(-c2c(O)c(O)cc3c(O)c(-c4c(C)cc5c(-c6nc7ccccn7c6NCCCC(=O)OC)c(O)c(O)cc5c4O)c(C)cc23)nc2ccccn12	1.98% (active)
Cn1ncc(Cl)c1-c1cc(C(=O)N[C@H](CN)Cc2ccc(F)c(F)c2)oc1Cl	-66.7% (active)
O=c1[nH]c(N2CCOCC2)nc2scc(-c3ccccc3)c12	77% (inactive)
Cc1cc2c(-c3nc4ccccn4c3NC3CCCCC3)c(O)c(O)cc2c(O)c1-c1c(C)cc2c(-c3nc4ccccn4c3NC3CCCCC3)c(O)c(O)cc2c1O	15.1% (inactive)
CC(C)C1CCC(C)C(C2(C#N)C(N)=NC(N)=C2C#N)C1=O (centres undefined)	89.4% (inactive)
Cc1cc(N2CCCC2)nc(N(CCCNc2ccnc3cc(Cl)ccc23)Cc2ccc3c(c2)OCO3)n1	-28.1% (active)
[2H]C1([2H])[C@H](C)O[C@H](C)C([2H])([2H])N1c1ccc(NC(=O)c2cccc(-c3ccc(OC(F)(F)F)cc3)c2C)cn1	44.7% (inactive)
Cc1cc2c(-c3nc4ccccn4c3NC34CC5CC(CC(C5)C3)C4)c(O)c(O)cc2c(O)c1-c1c(C)cc2c(-c3nc4ccccn4c3NC34CC5CC(CC(C5)C3)C4)c(O)c(O)cc2c1O	-5.03% (active)
CC[C@H](Nc1ncnc2nc[nH]c12)c1nc2cccc(F)c2c(=O)n1-c1ccccc1	22.4% (inactive)
COC(=O)C1=C(C(=O)OC)C23C=C(C)C1C2=C(C)C1(CC1)[C@@](C)(O)C3=O (some centres undefined)	-11% (active)
c1ccc2c(c1)CCN(NCCN1CCCC1)C2	91.3% (inactive)
Cc1cc(N(CCNc2ccnc3cc(Cl)ccc23)Cc2cccs2)nc(Cl)n1	-49.1% (active)
COc1cc(-c2nc(C(=O)Nc3ccc(C)cc3)nn2-c2ccc(F)c(F)c2)cc(OC)c1OC	48% (inactive)
O=C(Cn1c(=O)ccn(CCCCCCCCOc2ccc(Br)cc2)c1=O)Nc1ccc(Oc2ccc(Cl)cc2)cc1	44.6% (inactive)
Cc1ccc(-c2cc3c(SCC(=O)Nc4cc(C(F)(F)F)ccc4Cl)nccn3n2)cc1	42.7% (inactive)
CCCc1cc2cc(-n3nc(C)c4c3CC(C)(C)CC4=O)cc(NC3CCC(O)CC3)c2c(=O)[nH]1 (centres undefined)	40.8% (inactive)
COc1ccc(C(=O)c2cc(OC)c(OC)c(OC)c2)cc1/C=C/C(=O)c1ccc(F)cc1	18.5% (inactive)
CC(C)=CCc1cc2c(cc1O)C1=C(C(=O)C3=C(C1=O)S(=O)(=O)CCN3)C(C=C(C)C)O2 (centres undefined)	-50.8% (active)

SMILES	growth
CN1CCN(c2nc(NCCNc3ccnc4cc(Cl)ccc34)c3ccccc3n2)CC1	-20.2% (active)
COc1ccc(CCCc2c3[n+](cc4c(OC)c(OC)ccc24)CCc2cc4c(cc2-3)OCO4)cc1	38.7% (inactive)
N#Cc1cc2[nH]c3ccc(OC(F)(F)F)cc3c2oc1=O	42.4% (inactive)
CCN1CCN(CCCN(C[C@H]2Cc3ccccc3CN2)[C@H]2CCCc3cccnc32)CC1	89.3% (inactive)
Clc1ccc2c(NCCCNCc3ccc4c(c3)OCO4)ccnc2c1	20.1% (inactive)
Cc1cc(N2CCOCC2)nc(N(CCNc2ccnc3cc(Cl)ccc23)Cc2cccs2)n1	-21.5% (active)
CCN1CCN(c2cc(C)nc(N(CCCNc3ccnc4cc(Cl)ccc34)Cc3ccc4c(c3)OCO4)n2)CC1	-24.5% (active)
COc1cc(-c2cc(-c3ccc(Nc4ccnc5cc(Cl)ccc45)cc3)nc(N3CCOCC3)n2)cc(OC)c1OC	-23.7% (active)
COC(=O)C1CCc2sc3ncnc(Nc4cn[nH]c4C(=O)Nc4ccc(CN5CCN(C)CC5)cc4)c3c21 (centres undefined)	-1.37% (active)
CO/C=C/C(=O)c1cc2cnc3c(=N)cc(NC(=O)C(C)C)c([nH]1)c23	23.8% (inactive)
CCN1CCN(c2nc(C)cc(N(CCNc3ccnc4cc(Cl)ccc34)Cc3ccc4c(c3)OCO4)n2)CC1	-0.151% (active)
N#CC(C#N)=NO	75% (inactive)
C=CC(=O)N(C)[C@H]1C[C@H]2OC(C)(C1OC)n1c3ccccc3c3c4c(c5c6ccccc6n2c5c31)C(=O)NC4 (some centres undefined)	-54.5% (active)
Cc1ccc(NC(=O)NC(=O)CSc2nc3ccccc3nc2C)cc1	40.8% (inactive)
C=CCn1c(=O)c2cnc(Nc3ccc(N4CCN(C)CC4)cc3)nc2n1-c1cccc(C(C)(C)O)n1	-45.8% (active)
Clc1ccc2c(NCCNc3nc(N4CCCC4)nc4ccccc34)ccnc2c1	-48% (active)
Clc1ccc(/C=C/c2cc(N3CCOCC3)c3cc(Cl)c(Cl)cc3n2)cc1	-43.7% (active)
Nc1ncnc2c1ccn2-c1cccc(NC(=O)c2ccc(N3CCOCC3)c(C(F)(F)F)c2)c1	18.7% (inactive)
CC12O[C@H](C[C@@H](OC(=O)CCC(=O)O)[C@H]1O)n1c3ccccc3c3c4c(c5c6ccccc6n2c5c31)C(=O)NC4=O	21% (inactive)
